ALDH1A1 block: blocks purified human ALDH1A1 activity | P00352 | Purified ALDH1A1, NADH fluorescence, propionaldehyde substrate | Potency, µM (series often up to 75.3 µM), without a hit: top-dose activity, negative = inhibition, hits mostly inhibitors | 220,000 compounds, 7.3% hits | AID 1030; active = well fitted inhibition curve with a large enough effect, not every such curve was filed as active; inconclusive = small, poorly fitted or top-dose-only effect, or another doubt; inactive = no such curve, though single readings can be large or run the other way;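 also: plate controls were no enzyme wells and a reference inhibitor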
NPSR antag: blocks cAMP signaling of the human neuropeptide S receptor. Potency, µM (titrated, usually from 38.3 µM), for inactives: at the top dose activity change, negative = inhibition, actives largely listed as inhibitors. AID 1461. 220,000 compounds, 1% hits. Q6W5P4. CHO-NPSR cells, cAMP TR-FRET, antagonist mode; also: nearly all actives have a fitted effect of over 50% in size
Target sequence (Q6W5P4 whole entry, looked up): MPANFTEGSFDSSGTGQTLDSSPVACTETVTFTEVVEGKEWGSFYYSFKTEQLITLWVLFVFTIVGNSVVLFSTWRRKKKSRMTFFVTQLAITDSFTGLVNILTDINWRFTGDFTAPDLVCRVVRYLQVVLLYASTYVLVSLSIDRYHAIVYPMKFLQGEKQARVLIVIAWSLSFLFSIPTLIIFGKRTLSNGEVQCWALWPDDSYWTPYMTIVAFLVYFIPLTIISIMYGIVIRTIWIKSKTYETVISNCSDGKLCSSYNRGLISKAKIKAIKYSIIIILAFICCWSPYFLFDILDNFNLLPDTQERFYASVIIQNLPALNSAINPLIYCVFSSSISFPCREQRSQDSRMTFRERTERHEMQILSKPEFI
HPGD inh: HPGD (human) dehydrogenase inhibition. AID 894. purified HPGD, NADH fluorescence kinetic, PGE2 substrate. P15428. 150,000 compounds, 4.3% hits. Potency, µM, inactives show at the highest dose activity change, negative = inhibition, usual class: inhibitors; active = well fitted inhibition curve with a large enough effect, not every such curve was filed as active; inconclusive = small, poorly fitted or top-dose-only effect, or another doubt; inactive = no such curve, though single readings can be large or run the other way
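NADH formation kinetics: reaction with 30 uM PGE2 and 1 mM NAD+ (final), 20 nM enzyme, Tris-HCl pH 8 with Tween 20, after 15 min compound preincubation at room temperature. Fluorescence change, last versus first of five reads.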
Tau ThT inhib: inhibitors of human tau fibril formation, thioflavin T binding; Potency, µM (titrated, usually from 57.4 µM), for inactives: at the top dose activity, negative = inhibition, actives largely listed as inhibitors; 270,000 compounds, 2.1% hits; recombinant tau K18 P301L, heparin-induced fibrillization, ThT fluorescence; AID 1460; also: nearly all actives have a fitted effect of over 55% in size
Target sequence (P10636 561-689 P618L limits assumed): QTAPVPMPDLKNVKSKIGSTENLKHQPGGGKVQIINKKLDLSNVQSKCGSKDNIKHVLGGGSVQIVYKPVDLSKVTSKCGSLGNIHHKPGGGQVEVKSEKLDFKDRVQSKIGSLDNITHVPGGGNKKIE
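Tau K18 P301L fragment (15 uM unlabeled plus 0.24 uM Alexa 594-labeled) in 100 mM sodium acetate pH 7 with compound, fibrillization induced by 20 uM heparin for 6 hr at 37 C. Thioflavin T (30 uM) added, fluorescence read after 1 hr (ex 450, em 510 nm).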
Tau FP inhib: tau fibrillization inhibition (FP); K18 P301L tau heparin fibrillization, Alexa594 FP, 6 h; 280,000 compounds, 0.39% hits; Potency, µM (doses to about 57.7 µM), inactives show at the top dose activity, negative = inhibition, actives largely listed as inhibitors; also: nearly all actives have a fitted effect of over 55% in size
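Read-out: fluorescence polarization of Alexa 594-labeled tau (0.24 uM), 555 nm excitation, 632 nm emission. Mixtures held 15 uM unlabeled K18 P301L, compound and 20 uM heparin, pH 7 acetate buffer, incubated 6 hr at 37 C.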
Tau fluor cs: counter-screen for tau fibril formation inhibitors. tau K18 P301L Alexa594 fluorescence, heparin fibrillization. Potency, µM (top dose mostly 57.7 µM), for the others: top-dose activity change, negative = decrease. 280,000 compounds, 0.93% hits; also: nearly all actives have a fitted effect of over 55% in size
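Human tau K18 P301L (15 uM unlabeled, 0.24 uM Alexa 594-labeled) in 100 mM sodium acetate pH 7 with 20 uM heparin, 6 hr at 37 C. ThT 30 uM added, 1 hr ambient; Alexa 594 FP and total fluorescence read at 555/632 nm.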
Numbers without * were called inactive; ? = inconclusive; · = no result shown; [ ] = remark or other dose. In the library only some 9.5% were active in any assay of this set; here they are far more common. Unless noted, calls follow the shape of the dose curve; as a rule, active = well fitted curve in the direction sought with a large enough effect; inconclusive = small, poorly fitted or top-dose-only effect, or another doubt; inactive = no such curve, though single readings can be large; an effect the other way counts as inactive or inconclusive. Unless noted, % is scaled to controls: 0 for no effect and ±100 for the full control effect; potency is read from the fitted curve at half-maximal effect.

SMILES	ALDH1A1 block	NPSR antag	HPGD inh	Tau ThT inhib	Tau FP inhib	Tau fluor cs
Cn1c(-c2ccccc2)c(C=O)c2ccccc21	?	6%	·	-8%	1%	-9%
Cc1cc(C)c(C(=O)/C=C/c2ccco2)c(=O)[nH]1	11µM*	-7%	·	22µM*	?	-23%
O=C(c1cc(-c2ccccc2)on1)N1CCCc2ccccc21	14µM*	42%	·	?	4%	-28%
O=S(=O)(NCC(c1ccco1)N1CCOCC1)c1ccc(Cl)cc1 (centres undefined)	-2%	8%	-12%	-7%	-3%	-6%
CC(=O)c1ccc(NC(=O)CSC2=Nc3ccccc3N=C(c3ccc(F)cc3)C2)cc1	·	·	·	6%	?	-29%
NCC(=O)O	-4%	·	1%	-3%	2%	-2%
COc1ccccc1NC(=O)N1CCN(c2cc(-c3ccccc3)nc3ncnn23)CC1	-5%	-21%[46.1 µM]	-8%	-6%	-5%	-3%
COC(=O)c1cc(=O)n(Cc2cccs2)c(=Nc2ccc(F)cc2)s1	10µM*	?	·	?	-8%	-20%
O=C(NC1CC2CCC(C1)N2Cc1nnnn1Cc1ccco1)NC12CC3CC(CC(C3)C1)C2 (centres undefined)	7.9µM*	?	21%	-18%	6%	-7%
Cc1cc(OCC(=O)Nc2ccc(F)c(F)c2)nc(C(C)C)n1	25µM*	-2%[46.1 µM]	-12%	-1%	-3%	-4%
CC(Sc1nc(C(C)(C)C)cc(-c2ccccc2)c1C#N)C(=O)Nc1ccccc1 (centres undefined)	25µM*	-40%	16µM*	-1%	-7%	-4%
CC#N	-1%	·	-9%	·	·	·
COc1cc(/C=N/Nc2ccccn2)ccc1O	·	-3%	·	?	1%	-26%
CS(=O)(=O)N(CC(=O)NCCSCc1c(F)cccc1Cl)c1ccc2c(c1)OCO2	2.5µM*	-4%[46.1 µM]	-13%	2%	7%	-6%
Cc1ccc(CN(CC(=O)NC2CCCC2)C(=O)CSc2nnc(COc3ccccc3)o2)cc1	?	2%	28µM*	-2%	-4%	7%
Cn1cnnc1SCC(=O)NC1CCCCC1	-1%	17%	·	-2%	0%	-7%
Cc1ccccc1-c1nnc(-c2cccs2)o1	?	-12%	·	-10%	-5%	-9%
COc1ccc2c(c1)Cc1sc(NC(=O)c3ccccc3)nc1-2	?	-15%[46.1 µM]	?	?	-8%	?
CS(=O)(=O)Nc1cccc(-c2cc(Nc3ccccc3)ncn2)c1	1%	·	·	·	·	·
CC1=C(C(=O)Nc2ccc([N+](=O)[O-])cc2)C(c2cccc(C(F)(F)F)c2)NC(=S)N1c1ccccc1 (centres undefined)	14µM*	?	-18%	-19%	-8%	?
COc1cccc(OC)c1C(=O)NC(=S)Nc1cc(-c2nc3ccccc3[nH]2)ccc1Cl	22µM*	-5%	-18%	8%	?	-17%
COc1cccc(C(=O)N2CCN(C(=O)c3cccc(F)c3)CC2)c1	?	-9%[46.1 µM]	-1%	-5%	-1%	-5%
COc1cccc(NC(=O)CC2S/C(=N\S(=O)(=O)c3ccccc3)N(c3ccccc3)C2=O)c1 (centres undefined)	20µM*	-7%	-21%	4%	-9%	-29%
O=C(Nc1cccc(F)c1)c1cccnc1NCCc1ccccc1	-3%	-56%	-28%	1%	18µM*	?
Cc1ccc(-n2ncc3c(NCc4ccccn4)ncnc32)c(C)c1	?	-2%[46.1 µM]	13µM*	-17%	-9%	-10%
SMILES	ALDH1A1 block	NPSR antag	HPGD inh	Tau ThT inhib	Tau FP inhib	Tau fluor cs
C=C1CSc2nc(=O)c3c4c(sc3n21)CCC4	6%	4%[46.1 µM]	14µM*	-9%	1%	-2%
c1ccc(CSc2ncnc3c2cnn3-c2ccccc2)cc1	?	4%	25µM*	-3%	0%	-5%
CC(C)CNC(=O)c1cc([N+](=O)[O-])ccc1N1CCCCC1	0%	-7%	-9%	-7%	5%	-1%
Oc1ccccc1/C=N/Nc1cccc2cccnc12	-7%	-12%[46.1 µM]	?	?	15%	13µM*[quencher]
Cc1ccc(/C=c2\sc3n(c2=O)CN(c2ccc(Br)cc2)CN=3)o1	14µM*	-27%[46.1 µM]	-17%	?	-7%	-14%
COC(=O)c1c(NC(=O)C2COc3ccccc3O2)sc2c1CCN(C(C)=O)C2 (centres undefined)	32µM*	1%	?	-10%	1%	11%
CCOC(=O)c1c(NC(=O)c2ccc(Br)o2)sc(C)c1CC	?	-24%[46.1 µM]	?	?	?	-20%
Cc1ccc(/C=C2/NC(=O)N(Cc3ccccc3F)C2=O)o1	16µM*	13%	-17%	?	-5%	-6%
COc1ccccc1CNC(=O)Cc1c(C)c2c(cc(C)c3c(C)c(C)oc32)oc1=O	·	·	·	4%	7%	2%
C=CCn1c(SCc2nc3ccccc3c(=O)[nH]2)nnc1-c1cc2cc(Cl)ccc2o1	?	22%[46.1 µM]	?	-17%	3%	3%
CC(=O)Nc1ccc(NC(=O)C2CCN(C(=O)c3cccs3)CC2)cc1	13µM*	0%	·	-1%	2%	5%
Cc1ccccc1C(=O)Nc1sc(C)c(C)c1C(=O)c1ccccc1	?	-24%[46.1 µM]	32µM*	7%	0%	7%
Fc1cccc(Cl)c1CSc1nnnn1-c1ccc2c(c1)OCO2	14µM*	-14%[46.1 µM]	-16%	-7%	4%	-26%
COC(=O)c1c(-c2ccc(Cl)cc2)noc1N1CCN(c2cccc(C(F)(F)F)c2)CC1	·	·	·	?	-5%	-10%
NC(=O)C1(NC(=O)[C@@H]2CC3(CC(c4cccc(NC(=O)[C@@H]5CCC(=O)N5)c4)=NO3)CN2C(=O)c2cnccn2)CC1 (some centres undefined)	22µM*	-5%[46.1 µM]	-13%	4%	2%	5%
N#Cc1c(-c2ccccc2)nc(-c2ccccc2)[nH]c1=O	?	-21%[46.1 µM]	2µM*	8%	1%	0%
CCCC(C)NC(=O)c1ccc2[nH]c3c(c2c1)CC(C)CC3 (centres undefined)	16µM*	-13%[46.1 µM]	·	-4%	-4%	-11%
COc1ccc(C(=O)N2CCC[C@@]3(CCN(C(=O)Nc4ccccc4)C3)C2)cc1	-4%	·	-5%	·	·	·
CCCn1c(CCC(=O)O)ccc1-c1ccccc1	?	1%	·	-12%	0%	-8%
CC(C)CN1CCCC2(CCN(C(=O)c3cc(C(F)(F)F)cc(C(F)(F)F)c3)CC2)C1	4%	·	-4%	·	·	·
C=CCOc1ccc2ccccc2c1/C=N/O	-2%	-12%[46.1 µM]	2.5µM*	-20%	-4%	-12%
CC(=N)C1=C(O)CC(C)(C)CC1=O	?	17%[46.1 µM]	-7%	-6%	3%	1%
